What is called viability is a read-out of living cells in per cent, often relative to untreated cells.

In PubChem BioAssay (NCATS) one finds Potency and viability data, which are given here for 18 molecules.

Molecules are shown by their SMILES. Results filed as inconclusive are left out. Unmarked numbers belong to inactive results. Active and inactive are the calls of the source. The call rests on the fitted dose curve; in most records, active means well fitted curve in the direction sought with a large enough effect; inconclusive means small, poorly fitted or top-dose-only effect, or another doubt; inactive means no such curve, though single readings can be large; an effect the other way counts as inactive or inconclusive.

Assay [1] can be described thus: BET inhibitor-based combinations targeting novel dependencies in MECOM-rearranged (r) AML: SET-2 cell line (AID 2202231). Further: nearly all actives have a fitted effect of over 35% in size.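 On viability: plate controls were DMSO treated cells for no effect and wells without cells for full effect.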 The note with it: SET-2 AML cells viability, CellTiter-Glo luminescence, 48 h; viability: active compounds read low, concentration not given here. The gist of the method:
(§1)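 Luminescent ATP readout (CellTiter-Glo) after 48 hr drug exposure gives viability. Curves span 11 concentrations and are normalized to DMSO and empty wells. Activity is reported as area under the curve and its Z-transform within each cell line.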
In general terms: In ATP-based viability assays light output follows the ATP content of the culture.

Assay [2] can be described thus: BET inhibitor-based combinations targeting novel dependencies in MECOM-rearranged (r) AML: OCI-AML3 cell line (AID 2202232). Further: nearly all actives have a fitted effect of over 35% in size. The settings on record: Potency: OCI-AML3 viability. The gist of the method: as §1
The nature of assay [3]: BET inhibitor-based combinations targeting novel dependencies in MECOM-rearranged (r) AML: MV-4-11 cell line (AID 2202233). Further: nearly all actives have a fitted effect of over 45% in size. The gist of the method: (§2)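 Luminescent ATP readout (CellTiter-Glo, 15 min at room temperature) after 48 hr drug exposure gave viability. Dose-response curves, normalized to DMSO and empty-well controls, were summarized as area under the curve and its mean-centred Z-score.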

The nature of assay [4]: BET inhibitor-based combinations targeting novel dependencies in MECOM-rearranged (r) AML: HNT-34 cell line (AID 2202234). Further: nearly all actives have a fitted effect of over 35% in size. The gist of the method: as §2
Assay [5] in a line: BET inhibitor-based combinations targeting novel dependencies in MECOM-rearranged (r) AML: UCSD-AML1 cell line (AID 2202235). Further: nearly all actives have a fitted effect of over 40% in size. The gist of the method:
as §2

Assay [6] can be described thus: BET inhibitor-based combinations targeting novel dependencies in MECOM-rearranged (r) AML: AML-191 cell line (AID 2202236; further: nearly all actives have a fitted effect of over 35% in size). The gist of the method: as §1
The nature of assay [7]: BET inhibitor-based combinations targeting novel dependencies in MECOM-rearranged (r) AML: AML-194 cell line (AID 2202237; further: nearly all actives have a fitted effect of over 40% in size). An outline of the steps:
as §1
Potency means the concentration at half of the fitted maximal effect.

In the case of `CO[C@H]1/C=C\C=C(\C)C(=O)NC2=CC(=O)C(NCCN(C)C)=C(C[C@@H](C)C[C@H](OC)[C@H](O)[C@@H](C)/C=C(/C)[C@@H]1OC(N)=O)C2=O`, the Potency is 2950 nM (active) in assay [1]; 118 nM (active) in assay [2]; 29.5 nM (active) in assay [3]; 417 nM (active) in assay [4]; 296 nM (active) in assay [5]; 1050 nM (active) in assay [6]. In addition, the Potency in assay [7] is 662 nM (active).
Regarding `Nc1nc(Nc2ccc3c(c2)CC[C@@H](N2CCCC2)CC3)nn1-c1cc2c(nn1)-c1ccccc1CCC2`, the Potency in assay [1] was 23500 nM (active); in assay [2], 18600 nM (active); in assay [3] it was 2630 nM (active); in assay [4], 7420 nM (active); in assay [5], 18600 nM (active); in assay [6], 18600 nM (active). Further, the Potency in assay [7] was 20900 nM (active).
With `C=CC(=O)Nc1cc2c(Nc3ccc(F)c(Cl)c3)ncnc2cc1C#CC(C)(C)N1CCN(C)CC1`, the Potency in assay [1] was 5900 nM (active); in assay [2], 2630 nM (active); in assay [3], 742 nM (active); in assay [4] it was 3720 nM (active); in assay [5], 4170 nM (active); in assay [6], 4680 nM (active). For the same molecule, the Potency in assay [7] is 4680 nM (active).
Consider `COc1cccc2c1C(=O)c1c(O)c3c(c(O)c1C2=O)C[C@@](O)(/C(CO)=N/NC(=O)CCCCCN1C(=O)C=CC1=O)C[C@@H]3O[C@H]1C[C@H](N)[C@H](O)[C@H](C)O1`, for which the Potency is 2950 nM (active) in assay [1]; 417 nM (active) in assay [2]; 186 nM (active) in assay [3]; 934 nM (active) in assay [4]; 525 nM (active) in assay [5]; 1050 nM (active) in assay [6]. For the same molecule, the Potency in assay [7] was 934 nM (active).
Turning to `C/C(=C\c1csc(C)n1)[C@@H]1C[C@@H]2O[C@]2(C)CCC[C@H](C)[C@H](O)[C@@H](C)C(=O)C(C)(C)[C@@H](O)CC(=O)N1`, the Potency in assay [1] is 52.5 nM (active); in assay [2] it was 20.9 nM (active); in assay [3], 33.2 nM (active); in assay [4] it was 14.8 nM (active); in assay [5] it was 16.6 nM (active); in assay [6], 23.5 nM (active). Also, in assay [7], the Potency is 29.5 nM (active).
In the case of `N=C1CCCN1Cc1[nH]c(=O)[nH]c(=O)c1Cl`, in assay [1], the viability is 111%. For the same molecule, the Potency entry in assay [2], in assay [3], in assay [4], in assay [5], in assay [6] and in assay [7] was “inactive” each time.
Regarding `CC(C)(O)CNc1ncc(-c2ccnc(Nc3ccncc3)n2)c(CC2CC2)n1`, the Potency is 18600 nM (active) in assay [1]; 18600 nM (active) in assay [2]; 5900 nM (active) in assay [3]; 9340 nM (active) in assay [4]; 14800 nM (active) in assay [5]; 13200 nM (active) in assay [6]. In addition, the Potency in assay [7] was 16600 nM (active).
`CN[C@H]1CN(c2ccc3c(=O)c(C(=O)O)cn(-c4nccs4)c3n2)C[C@@H]1OC`: the Potency was 2410 nM (active) in assay [1]; 1080 nM (active) in assay [2]; 270 nM (active) in assay [3]; 679 nM (active) in assay [4]; 855 nM (active) in assay [5]; 1350 nM (active) in assay [6]. Further, the Potency in assay [7] was 1520 nM (active).
As for `O=C(CCCCCCC(=O)N/N=C/c1ccc(N(c2ccccc2)c2ccccc2)cc1)NO`, the Potency is 7420 nM (active) in assay [1]; 13200 nM (active) in assay [2]; 4680 nM (active) in assay [3]; 4680 nM (active) in assay [4]; 7420 nM (active) in assay [5]; 6610 nM (active) in assay [6]. For the same molecule, in assay [7], the Potency is 7420 nM (active).
As for `C=C1C(=O)O[C@@H]2[C@H]3C(C)=CC[C@@]34O[C@@]4(C)CC[C@@H]12`, the Potency in assay [1] was 9340 nM (active); in assay [2] it was 8330 nM (active); in assay [3], 7420 nM (active); in assay [4], 10500 nM (active); in assay [5], 13200 nM (active); in assay [6] it was 13200 nM (active). Moreover, in assay [7], the Potency is 13200 nM (active).
As for `CC(C)(O)CS(=O)(=O)Nc1ccc2c(c1)CCN(C(=O)COc1cccnc1)C2`, the viability in assay [1] was 108%. Also, the Potency in assay [2] was 23.5 nM (active); in assay [3] it was 105 nM (active); in assay [4], 66.1 nM (active); in assay [5], 332 nM (active); in assay [6] it was 66.1 nM (active). In assay [7], the Potency entry is “inactive”.
Take `CC(=O)c1ccc2c(c1)c1cc(C(C)=O)ccc1n2CCNC(C)C`: the Potency was 1180 nM (active) in assay [1]; 1050 nM (active) in assay [2]; 525 nM (active) in assay [3]; 1320 nM (active) in assay [4]; 833 nM (active) in assay [5]; 833 nM (active) in assay [6]. Besides, the Potency in assay [7] is 1320 nM (active).
`Cc1ccc(C)c(OCCCC(C)(C)C(=O)O)c1`: in assay [1], the viability was 116%. In addition, the Potency entry in assay [2], in assay [3], in assay [4], in assay [5], in assay [6] and in assay [7] was “inactive” throughout.
For the molecule `Fc1cccc(-n2cnc3c(NCc4nc5c(F)c(F)ccc5[nH]4)nc(N4CCOCC4)nc32)c1`, the Potency in assay [1] was 372 nM (active); in assay [2] it was 742 nM (active); in assay [3], 263 nM (active); in assay [4], 296 nM (active); in assay [5], 296 nM (active); in assay [6] it was 166 nM (active). In addition, the Potency in assay [7] is 372 nM (active).
Turning to `C[C@]12CC[C@H](O)CC1=CC[C@@H]1[C@@H]2CC[C@]2(C)C(c3cccnc3)=CC[C@@H]12`, the viability in assay [1] was 107%. For the same molecule, the Potency entry in assay [2], in assay [3], in assay [4], in assay [5], in assay [6] and in assay [7] was “inactive” in each case.
Regarding `N#Cc1c(N(CC(=O)O)CC(=O)O)sc(C(=O)O)c1CC(=O)O`, in assay [1], the viability was 117%. In addition, the Potency entry in assay [2], in assay [3], in assay [4], in assay [5], in assay [6] and in assay [7] was “inactive” in each case.
In the case of `COc1cc2c3c(n(CCCN4CCOCC4)c(=O)c2cc1OC)-c1cc2c(cc1C3=O)OCO2`, the Potency in assay [1] is 105 nM (active); in assay [2], 33.2 nM (active); in assay [3], 83.3 nM (active); in assay [4] it was 93.4 nM (active); in assay [5], 93.4 nM (active); in assay [6] it was 105 nM (active). The Potency in assay [7] is 417 nM (active).
On to `CC(=O)N[C@H]1[C@H](O[C@@H]2c3ccc(c(Cl)c3)Oc3cc4cc(c3O[C@@H]3O[C@H](CO)[C@@H](O)[C@H](O)[C@H]3NC(=O)CCCCCCCC(C)C)Oc3ccc(cc3Cl)C[C@H]3NC(=O)[C@H](N)c5ccc(O)c(c5)Oc5cc(O)cc(c5)[C@H](NC3=O)C(=O)N[C@H]4C(=O)N[C@H]3C(=O)N[C@@H]2C(=O)N[C@@H](C(=O)O)c2cc(O)cc(O[C@H]4O[C@H](CO)[C@@H](O)[C@H](O)[C@@H]4O)c2-c2cc3ccc2O)O[C@H](CO)[C@@H](O)[C@@H]1O`, for which the viability in assay [1] was 113%. Further, the Potency result in assay [2], in assay [3], in assay [4], in assay [5], in assay [6] and in assay [7] was “inactive” in each case.
